Rows were chosen to be rich in hits. Some 12% of all compounds tested hit in one or more screens of this group.
JMJD2A Tudor: blocks the human JMJD2A Tudor domain. O75164. AlphaScreen JMJD2A-Tudor / H3K4me3 peptide binding. Potency, µM (titrated, usually from 114 µM), for inactives: top-dose activity change, negative = inhibition, usual class: inhibitors. 4.4% of 390,000 active; further: potency means the concentration at half of the fitted maximal effect; on the % scale 0 is the no-effect control and ±100 the full control effect; nearly all actives have a fitted effect of over 50% in size
PLK1 PBD inh: blocks phosphopeptide binding to human PLK1 polo-box domain. P53350. Plk1 PBD binding of FITC phosphopeptide, fluorescence polarization. Potency, µM, without a hit: max response, negative = inhibition, usual class: inhibitors. 2.8% of 360,000 active; further: potency means the concentration at half of the fitted maximal effect; series mostly up to about 57 µM; on the % scale 0 is the no-effect control and ±100 the full control effect; nearly all actives have a fitted effect of over 65% in size
BAZ2B inh: BAZ2B (human) inhibition. AlphaScreen BAZ2B-H3K14Ac peptide displacement. Potency, µM (top dose mostly 114 µM), without a hit: at the highest dose activity change, negative = inhibition, actives largely listed as inhibitors. 4.4% of 360,000 active. AID 504333; further: potency means the concentration at half of the fitted maximal effect; on the % scale 0 is the no-effect control and ±100 the full control effect; nearly all actives have a fitted effect of over 60% in size
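AlphaScreen displacement of biotin-H3(5-23)K14Ac peptide (50 nM final) from BAZ2B (50 nM final) in PBS pH 7.4, 0.01% Tween-20; complex preformed 30 min RT, then compounds (top 110 uM) 30 min RT, beads 20 min dark.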
G9a block: inhibitors of human histone lysine methyltransferase G9a; G9a H3K9 monomethylation, AlphaScreen, 2 h; Potency, µM (titrated, usually from 102 µM), without a hit: top-dose activity, negative = inhibition, actives largely listed as inhibitors; 8.8% of 350,000 active; AID 504332; further: potency means the concentration at half of the fitted maximal effect; on the % scale 0 is the no-effect control and ±100 the full control effect; nearly all actives have a fitted effect of over 75% in size
Target sequence (Q96KQ7 913-1193 limits assumed): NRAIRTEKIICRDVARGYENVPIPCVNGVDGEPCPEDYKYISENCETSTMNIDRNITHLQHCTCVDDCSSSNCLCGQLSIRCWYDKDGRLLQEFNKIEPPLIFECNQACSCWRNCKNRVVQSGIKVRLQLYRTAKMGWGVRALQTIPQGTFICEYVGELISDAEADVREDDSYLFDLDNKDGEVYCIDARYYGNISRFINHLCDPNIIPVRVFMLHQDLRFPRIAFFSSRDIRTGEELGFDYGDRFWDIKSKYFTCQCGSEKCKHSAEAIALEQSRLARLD
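Using a bead-based AlphaScreen, monomethylated H3K9 product from 2 h room-temperature reactions (G9a 20 nM, peptide 500 nM, SAM 20 uM) was detected with 0.5 ug/mL rabbit anti-H3K9me1 antibody.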
HP1b binding inh: inhibitors of HP1-beta chromodomain binding to methylated histone tails; P83916; AlphaScreen HP1-beta / biotin-H3K9me3 peptide binding; Potency, µM (series often up to 114 µM), without a hit: at the highest dose activity change, negative = inhibition, hits mostly inhibitors; 0.56% of 390,000 active; AID 540317; further: potency means the concentration at half of the fitted maximal effect; nearly all actives have a fitted effect of over 70% in size
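AlphaScreen: HP1-beta (50 nM) preformed 30 min with biotin-H3(1-18)K9me3 peptide (50 nM) in PBS pH 7.4, 0.01% Tween-20. Compound added for 30 min at RT, then streptavidin donor/nickel chelate acceptor beads (10 ug/mL) for 30 min.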
PI5P4Ka inh: inhibitors of human PI5P4K alpha; PI5P4Kalpha enzyme, ADP-Glo luminescence, 60 min; active compounds read low; max response, %; 1.2% of 330,000 active; AID 652105; active means max response of -50% or lower; inconclusive means between -30% and -50%; inactive means -30% or higher; further: value at the top dose of about 77 µM; on the % scale 0 is the no-effect control and ±100 the full control effect
Target sequence (P48426 whole entry, looked up): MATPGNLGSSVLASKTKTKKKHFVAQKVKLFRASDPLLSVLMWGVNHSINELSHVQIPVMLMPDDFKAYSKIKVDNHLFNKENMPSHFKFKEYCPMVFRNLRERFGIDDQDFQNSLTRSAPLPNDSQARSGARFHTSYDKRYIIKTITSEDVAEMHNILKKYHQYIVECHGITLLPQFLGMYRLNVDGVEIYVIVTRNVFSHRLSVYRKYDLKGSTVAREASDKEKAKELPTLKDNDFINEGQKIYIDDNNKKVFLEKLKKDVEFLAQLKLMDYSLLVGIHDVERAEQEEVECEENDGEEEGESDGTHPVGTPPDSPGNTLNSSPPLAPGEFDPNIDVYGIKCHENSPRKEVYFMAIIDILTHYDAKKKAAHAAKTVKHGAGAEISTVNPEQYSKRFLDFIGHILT
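Compounds were pin-transferred onto PI5P4Kalpha and substrate in HEPES pH 7.4 buffer with EGTA, CHAPS and 5% DMSO. ATP (5 microM final) started the reaction, which ran 60 minutes at room temperature before ADP-Glo detection.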
Active calls of the source: *; ? = inconclusive; · = no result shown; [ ] = remark or other dose. Unless noted, the call rests on the fitted dose curve; in most records, active means well fitted curve in the direction sought with a large enough effect; inconclusive means small, poorly fitted or top-dose-only effect, or another doubt; inactive means no such curve, though single readings can be large; an effect the other way counts as inactive or inconclusive.

SMILES	JMJD2A Tudor	PLK1 PBD inh	BAZ2B inh	G9a block	HP1b binding inh	PI5P4Ka inh
Cc1c(NC(=O)/C(C#N)=C/c2ccccc2)c(=O)n(-c2ccccc2)n1C	2%	-6%	-10%	71µM*	13%	-1
Cc1cc(C)c2nc(-c3ccccn3)cc(C(=O)NCc3ccc(S(N)(=O)=O)cc3)c2c1	-21%	-2%	-28%	1%	3%	-7
O=c1[nH]c2ccccc2nc1CCc1ccccc1	-9%	27µM*	-1%	1%	-15%	-12
COc1ccccc1NC(=O)CSc1nnc(C2CCCCC2)n1N	-30%	0%	-7%	19%	6%	-2
Cc1sc2nc(SCC(=O)Nc3ccc(Cl)c(C(=O)O)c3)[nH]c(=O)c2c1C	-19%	-26%	·	·	20%[57 µM]	-5
Fc1cccc(CNc2ncnc3ccc(-c4ccoc4)cc23)c1	·	·	8%	11%[12.7 µM]	·	·
Cc1nc(C)c(-c2ccc(SCC(=O)Nc3ccccc3)nn2)s1	8%	-3%	-1%	79µM*	33%	-4
Cc1ccc(S(=O)(=O)N2[C@H](CC(=O)c3ccc(F)cc3)OC[C@@H]2C(C)C)cc1	·	-10%	·	·	·	4
Cc1ccc(S(=O)(=O)N2[C@@H](c3ccc(F)cc3)C(C(=O)O)=CC[C@H]2c2cccs2)cc1	-7%	-6%	1%	13%[2.33 µM]	36%	0
Cc1ccc(-c2noc(C3CCCN(C(=O)c4ccccc4Br)C3)n2)o1 (stereo not drawn)	-14%	-12%	-18%	25µM*	20%	-9
Cc1cc(C)c2c(=O)n(CC(=O)Nc3ccc(Cl)cc3)sc2n1	1.1µM*	1.3µM*	40µM*	0.089µM*	7.9µM*	-64*
O=C(/C=C/c1ccccc1)C1=C(O)C(=O)N(CCO)C1c1ccc2c(c1)OCO2 (stereo not drawn)	?	-7%	-26%	?	4%	-3
C=CCc1ccc(OCCOCCN(C)C)c(OC)c1	1.6µM*	-4%	?	4µM*	?	3
Cc1cccc(/C=N/NC(=O)C[n+]2ccccc2)c1	-23%	-4%	12%	2%[0.501 µM]	35%	2
CCCCCCCCN1C(=O)[C@H](CC(=O)NCCc2ccccc2OC)C[C@@]2(C(=O)OC)CCCCC=C12	·	1%	·	·	·	15
CC(=O)CSc1ncnc2c1cnn2-c1ccccc1	-19%	24µM*	2%	34%[59 µM]	-5%	-15
CCOc1ccc(C(=O)CN2CCN(S(=O)(=O)c3ccc(F)cc3)CC2)cc1	-12%	-9%	-23%	?	39%	2
CC(=O)c1ccc(S(=O)(=O)N2CCNCC2)cc1	-25%[11.4 µM]	15µM*	0%	·	21%	-19
Cc1nc2c(=O)n(-c3ccc(F)cc3F)nc(C)c2s1	-2%	0%	-3%	1%	37%	3
Fc1ccccc1-c1n[nH]c(=S)n1C1CC1	·	·	-25%	8.9µM*	·	·
CCOC(=O)C1C(=O)NC(SCC(=O)OC)=C(C#N)C1c1ccccc1OCC (stereo not drawn)	-9%	-11%	0%	0%[59 µM]	46%	·
Cc1cnc(C(=O)OCC(=O)c2cccc3ccccc23)cn1	-16%	-6%	-4%	45µM*	20%	-20
CCCCn1c(O)c(/C=C/C=C/C=Nc2ccccc2)sc1=S	?	?	6.3µM*	2.8µM*	3.2µM*	?
CCc1ccccc1NC(=S)N1CCC(NC(=O)c2ccc(OC)cc2)CC1	-1%	-8%	-2%	-5%[0.501 µM]	21%	-1
Cc1noc(C)c1C(=O)N1CCC[C@@]2(CCN(C(=O)NC(C)C)C2)C1	·	·	·	1%[12.7 µM]	·	·
SMILES	JMJD2A Tudor	PLK1 PBD inh	BAZ2B inh	G9a block	HP1b binding inh	PI5P4Ka inh
Cc1ccc(C)c(CSc2nnc(-c3ccccn3)n2N)c1	40µM*	-26%	·	-24%[59 µM]	26%	1
Cc1cc2nn(-c3ccc(F)cc3)nc2cc1NC(=O)c1ccc(C(C)(C)C)cc1	-11%	·	-13%	-2%[59 µM]	25%	·
COc1ccc(C(=O)c2nc3c(n2O)CCCCC3)cc1	?	2%	6%	-107%	-1%	6
COc1ccc(CNCCc2ccc([N+](=O)[O-])cc2)c(OC)c1OC	79µM*	-7%	50µM*	-13%[0.501 µM]	2%	0
Cc1ccc([N+](=O)[O-])c(OCCCN2CCC(Cc3ccccc3)CC2)c1	20µM*	8%	·	·	?	-1
COc1cccc(NC(=O)[C@H](CC(C)C)NC(=O)[C@@H]2Cc3ccccc3CN2)c1	79µM*	-16%	?	17%[0.0925 µM]	4%	7
CC(=O)Oc1cc(C(F)(F)F)ccc1C(=O)O	·	·	·	-38%[5.15 µM]	·	·
Clc1nc2nc3n(c2nc1Cl)CCC3	-9%	-5%	0%	10%	19%	2
CCc1nnc(NC(=O)c2ccc(S(=O)(=O)N3CCCC3)cc2)s1	14%	0%	1%	7%	36%	-6
CCOc1ccc(-n2c(=S)sc3c(=O)[nH]c(SCC(=O)NCc4ccco4)nc32)cc1	?	?	?	40µM*	-2%	·
CCc1nnc2n1N=C(c1ccccc1)CS2	-1%	2%	-29%	-76%	31%	1
CCc1ccc(NS(=O)(=O)c2ccc3[nH]cc(C(=O)N(C)Cc4ccco4)c(=O)c3c2)cc1	-30%	-13%	?	89µM*	5%	·
CCn1nc(C)c(CCN(C)C(=O)Nc2cc(Cl)c(OC)cc2OC)c1C	-2%	·	-13%	13%[59 µM]	40%	·
COc1ccc(/C=C/C2=CC(C)(C)NC(=S)N2)cc1OC	-35%	-27%	·	45µM*	16%	-1
CC(=O)N1CCN(C(=O)CSc2nc3c(cnn3-c3ccccc3)c(=O)[nH]2)CC1	8%	-4%	-7%	-38%	28%	-2
Cc1[nH]n(-c2ccccc2)c(=O)c1/C=N/NC(=O)C(C)C	79µM*	4%	32µM*	-38%	72%	1
CCN1CCCc2cc(CN(CCN3CCOCC3)C(=S)Nc3ccc(OC)c(OC)c3)ccc21	-26%[11.4 µM]	-6%	-34%	-7%[59 µM]	30%	0
Cc1ccc(-n2c(Cc3noc4ccccc34)n[nH]c2=S)cc1	?	-15%	?	·	30%	-3
Cc1cc2c3c(c1)C(C)CC(C)(C)N3C(=O)C2=C(C#N)C#N (stereo not drawn)	-29%	-22%	-35%	?	-7%	0
Cc1cc(C)c(NC(=O)Cn2nnc(C(=O)NCc3ccc4c(c3)OCO4)c2N)c(C)c1	56µM*	?	-16%	17%[59 µM]	15%	-1
O=C(O)CNc1nc(-c2ccccc2)nc2c1oc1ccccc12	-3%[11.4 µM]	-10%	0%	-35%	27%	1
